Assay results published in PubChem BioAssay (EPA / NIEHS).
The source made the active and inactive calls. How the source made its calls: active means hit-call score of the fitted dose curve at least 0.9, where 1 is the maximum; inactive means score below 0.9.

Legend:
[1] = target: CCAAT/enhancer-binding protein beta (Homo sapiens) (UniProt P17676); test: ATG_C_EBP_CIS: Attagene CIS-FACTORIAL HepG2 Assay for human CCAAT/Enhancer Binding Protein (C/EBP) beta (AID 2282927); conditions: HepG2 Attagene cis-factorial transcription factor reporter; actives raise or lower the signal
CCAAT/enhancer-binding protein beta (Homo sapiens), sequence (P17676 whole entry, looked up): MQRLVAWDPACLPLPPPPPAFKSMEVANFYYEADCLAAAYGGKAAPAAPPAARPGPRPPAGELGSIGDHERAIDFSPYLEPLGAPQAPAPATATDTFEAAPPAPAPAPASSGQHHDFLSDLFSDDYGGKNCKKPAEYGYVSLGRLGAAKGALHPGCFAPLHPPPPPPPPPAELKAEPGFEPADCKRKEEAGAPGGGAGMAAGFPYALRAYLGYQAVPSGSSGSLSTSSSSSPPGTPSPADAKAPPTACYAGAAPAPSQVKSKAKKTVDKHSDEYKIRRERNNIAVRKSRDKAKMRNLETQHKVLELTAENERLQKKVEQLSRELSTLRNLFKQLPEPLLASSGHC
In short: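 HepG2 transiently transfected with multiplexed reporter units under cis-regulatory promoters reporting endogenous C/EBPb activity. After 24 h exposure, reporter mRNA assayed by RT-PCR, fluorescent labelling, HpaI digestion and capillary electrophoresis; bidirectional fitting versus DMSO.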

[2] = ATG_CMV_CIS: Attagene CIS-FACTORIAL HepG2 Assay for human CMV (Internal Marker) (AID 2282928); conditions: HepG2 CMV promoter reporter, transcription factor profiling; actives raise or lower the signal;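 further: endpoint acts as a background internal control marker rather than a target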
In short: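 Cell system: HepG2, transiently transfected multiple reporter units under cis promoters. Exposure: 24 h. Detection: RT-PCR, FAM labeling, HpaI digestion, capillary electrophoresis. Analysis: bidirectional, DMSO baseline.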

[3] = ATG_DR4_LXR_CIS: Attagene CIS-FACTORIAL HepG2 Assay for human Liver X Receptor (LXR), DR4 submotif (AID 2282929); conditions: HepG2 Attagene DR4 cis-reporter, mRNA transcription; actives raise or lower the signal
In short: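 Transiently transfected HepG2 liver cells; cis-regulated reporters; 24 h dosing. RT-PCR plus CE read-out of reporter mRNA. DMSO baseline, bidirectional curve fitting.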

[4] = ATG_AP_1_CIS: Attagene CIS-FACTORIAL HepG2 Assay for human Activator Protein 1 (AP-1) (AID 2282931); conditions: HepG2 Attagene cis-factorial AP-1 reporter mRNA; actives raise or lower the signal
In short: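 We transfected HepG2 cells transiently with a set of cis-regulated reporter transcription units, dosed them for 24 h, and quantified reporter mRNA via RT-PCR and capillary electrophoresis, scoring gain or loss of signal relative to DMSO.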

[5] = ATG_AP_2_CIS: Attagene CIS-FACTORIAL HepG2 Assay for human Activator Protein 2 (AP-2) (AID 2282932); conditions: HepG2 AP-2 cis-reporter, Attagene transcription factor profiling; actives raise or lower the signal
In short: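 Multiplexed mRNA reporter assay in HepG2: cis-regulated units report endogenous factor activity after 24 h treatment. Fluorescence from capillary electrophoresis of RT-PCR products gives the signal, with DMSO as baseline.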

[6] = ATG_BRE_CIS: Attagene CIS-FACTORIAL HepG2 Assay for human Bone Morphogenetic Protein (BMP) Response Element (BRE) (AID 2282933); conditions: HepG2 BMP response element reporter, Attagene transcription factor profiling; actives raise or lower the signal
In short: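 Endogenous transcription factor activity read in transiently transfected HepG2 cells after 24 h chemical exposure. Bidirectional curve fitting against DMSO; readout is reporter transcript level by RT-PCR with capillary electrophoresis of labelled products.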

[7] = target: Retinoic acid receptor alpha (Homo sapiens) (UniProt P10276); test: ATG_DR5_RAR_CIS: Attagene CIS-FACTORIAL HepG2 Assay for human Retinoic Acid Receptor Alpha (RARE), DR5 submotif (AID 2282934); conditions: HepG2 Attagene cis-factorial RARE DR5 reporter, mRNA; actives raise or lower the signal;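 on AC50: reporter responds to endogenous RAR alpha beta and gamma in HepG2 not RARA alone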
Retinoic acid receptor alpha (Homo sapiens), sequence (P10276 whole entry, looked up): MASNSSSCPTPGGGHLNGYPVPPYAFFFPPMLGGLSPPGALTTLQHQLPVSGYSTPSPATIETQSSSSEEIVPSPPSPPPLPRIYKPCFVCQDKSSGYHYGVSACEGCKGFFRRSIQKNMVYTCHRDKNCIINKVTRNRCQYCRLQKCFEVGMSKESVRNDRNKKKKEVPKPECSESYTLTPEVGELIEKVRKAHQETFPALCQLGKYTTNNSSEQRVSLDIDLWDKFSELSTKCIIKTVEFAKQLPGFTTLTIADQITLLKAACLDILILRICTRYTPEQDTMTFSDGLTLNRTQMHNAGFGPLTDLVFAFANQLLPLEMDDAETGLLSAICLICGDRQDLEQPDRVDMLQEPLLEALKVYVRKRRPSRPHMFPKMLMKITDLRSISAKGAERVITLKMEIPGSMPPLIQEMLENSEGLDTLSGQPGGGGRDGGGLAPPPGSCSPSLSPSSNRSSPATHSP
In short: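 HepG2 cells transiently transfected with multiplexed reporter units; DR5 cis-element drives reporter through endogenous transcription factors. After 24 h dosing, reporter mRNA quantified by RT-PCR, fluorescent labeling, HpaI digestion and capillary electrophoresis; bidirectional fitting versus DMSO.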

[8] = target: Transcription factor E2F1 (Homo sapiens) (UniProt Q01094); test: ATG_E2F_CIS: Attagene CIS-FACTORIAL HepG2 Assay for human E2F Transcription Factor 1 (AID 2282935); conditions: HepG2 Attagene cis-reporter, E2F reporter RNA transcripts; actives raise or lower the signal
Transcription factor E2F1 (Homo sapiens), sequence (Q01094 whole entry, looked up): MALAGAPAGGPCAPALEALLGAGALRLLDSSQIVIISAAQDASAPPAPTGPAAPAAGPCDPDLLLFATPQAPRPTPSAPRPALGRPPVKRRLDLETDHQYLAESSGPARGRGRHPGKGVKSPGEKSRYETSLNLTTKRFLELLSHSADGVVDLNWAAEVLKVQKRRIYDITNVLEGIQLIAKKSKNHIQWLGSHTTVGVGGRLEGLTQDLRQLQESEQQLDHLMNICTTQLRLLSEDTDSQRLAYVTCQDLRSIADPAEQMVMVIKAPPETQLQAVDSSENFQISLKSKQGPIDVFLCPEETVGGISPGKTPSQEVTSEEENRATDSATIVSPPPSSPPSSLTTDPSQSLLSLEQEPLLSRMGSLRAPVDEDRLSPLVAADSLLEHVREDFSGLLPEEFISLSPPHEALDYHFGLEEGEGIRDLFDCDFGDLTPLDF
In short: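 Measures reporter transcript levels via RT-PCR with capillary electrophoresis detection in HepG2 cells harboring cis-regulated reporter units; 24 h post-dose; bidirectional curve fitting with DMSO as baseline.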

[9] = ATG_E_Box_CIS: Attagene CIS-FACTORIAL HepG2 Assay for human Enhancer Box (E-box) (AID 2282936); conditions: HepG2 E-box cis-reporter transcription, actives raise or lower the signal
In short: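 First, HepG2 cells receive multiple cis-regulated reporter constructs by transient transfection. Next, chemicals are applied for 24 h. Finally, reporter mRNA is quantified via RT-PCR and capillary electrophoresis, with DMSO as baseline.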

[10] = ATG_M_61_CIS: Attagene CIS-FACTORIAL HepG2 Assay for M61 Transcription Factor (Internal Marker) (AID 2282937); conditions: HepG2 Attagene CIS-FACTORIAL M61 internal marker reporter; actives raise or lower the signal
In short: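 Multiplexed reporter mRNA assay, HepG2 human hepatoma cells, 24 h treatment. Signal: FAM-labelled, HpaI-digested RT-PCR fragments by CE. Fit: bidirectional, baseline DMSO.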

[11] = ATG_EGR_CIS: Attagene CIS-FACTORIAL HepG2 Assay for human Early Growth Response 1 (EGR1) (AID 2282938); conditions: HepG2 Attagene CIS-FACTORIAL EGR reporter mRNA; actives raise or lower the signal
In short: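 Multiplexed cis-reporter system in human hepatoma HepG2 cells, transiently transfected. Cells are dosed for 24 h; reporter transcripts are amplified, fluorescently tagged and sized by capillary electrophoresis, with DMSO as negative control.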

[12] = ATG_M_19_CIS: Attagene CIS-FACTORIAL HepG2 Assay for M19 Transcription Factor (Internal Marker) (AID 2282939); conditions: HepG2 Attagene CIS-FACTORIAL M19 internal marker reporter; actives raise or lower the signal
In short: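 Internal marker readout, fitted in both directions against DMSO, from HepG2 cells carrying transfected cis-element reporter constructs; RT-PCR and capillary electrophoresis of reporter mRNA after 24 h exposure.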

[13] = ATG_ERE_CIS: Attagene CIS-FACTORIAL HepG2 Assay for Estrogen Response Element (ERE) (AID 2282940); conditions: HepG2 ERE cis-reporter, Attagene RNA transcript; actives raise or lower the signal
In short: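 After 24 h compound treatment, RNA from transfected HepG2 cells was reverse-transcribed, reporter cDNA PCR-amplified, FAM-labelled, HpaI-cut and resolved by capillary electrophoresis. ERE-driven cis reporter transcripts reflect endogenous factors; gain or loss scored against DMSO.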

[14] = ATG_Ets_CIS: Attagene CIS-FACTORIAL HepG2 Assay for human Erythroblast Transformation Specific (ETS) (AID 2282941); conditions: HepG2 ETS cis-reporter transcription, actives raise or lower the signal
In short: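 After transient cis-reporter transfection, HepG2 cells receive test chemical for 24 h. Reporter mRNA levels, measured by RT-PCR and capillary electrophoresis fluorescence, are analysed bidirectionally relative to the DMSO baseline.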

[15] = target: Hepatocyte nuclear factor 3-beta (Homo sapiens) (UniProt Q9Y261); test: ATG_FoxA2_CIS: Attagene CIS-FACTORIAL HepG2 Assay for human Forkhead box A2 (FOXA2) (AID 2282942); conditions: HepG2 cis-reporter transcription factor activity, 24 h; actives raise or lower the signal
Hepatocyte nuclear factor 3-beta (Homo sapiens), sequence (Q9Y261 whole entry, looked up): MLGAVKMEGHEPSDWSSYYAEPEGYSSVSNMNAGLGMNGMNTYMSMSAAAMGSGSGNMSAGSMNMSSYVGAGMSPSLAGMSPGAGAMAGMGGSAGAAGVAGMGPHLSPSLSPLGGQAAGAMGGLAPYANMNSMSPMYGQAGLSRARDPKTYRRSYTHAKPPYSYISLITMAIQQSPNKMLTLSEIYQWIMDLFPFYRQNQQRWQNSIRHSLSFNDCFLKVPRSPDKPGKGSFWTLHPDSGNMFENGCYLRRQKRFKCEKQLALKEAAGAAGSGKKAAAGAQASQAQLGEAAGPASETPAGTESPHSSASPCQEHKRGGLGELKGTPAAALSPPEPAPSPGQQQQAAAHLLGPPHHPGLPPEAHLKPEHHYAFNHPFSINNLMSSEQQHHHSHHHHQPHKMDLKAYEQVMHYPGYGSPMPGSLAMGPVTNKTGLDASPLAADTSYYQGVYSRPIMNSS
In short: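 Multiplexed cis-element reporter assay in transiently transfected HepG2. Twenty-four hours post-dosing, RNA was reverse-transcribed, amplified, FAM-labelled, HpaI-digested and separated by CE. Activity gain or loss relative to DMSO.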

[16] = ATG_FoxO_CIS: Attagene CIS-FACTORIAL HepG2 Assay for human Forkhead box O (FoxO) (AID 2282943); conditions: HepG2 Attagene cis-reporter, FoxO element, mRNA; actives raise or lower the signal
In short: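 HepG2 cells transiently transfected with cis-element-driven reporter units report endogenous FoxO activity. After 24 h chemical exposure, reporter mRNA quantified by RT-PCR, fluorescent labeling, HpaI digestion and capillary electrophoresis; bidirectional fit versus DMSO.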

[17] = ATG_GLI_CIS: Attagene CIS-FACTORIAL HepG2 Assay for human Zinc Finger Protein GLI1 (AID 2282945); conditions: HepG2, Attagene cis-factorial reporter mRNA, GLI element; actives raise or lower the signal
In short: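 Transiently transfected HepG2 cells report endogenous transcription factor activity via cis-element-driven reporter units. After 24 h compound exposure, reporter mRNA was measured by RT-PCR with capillary electrophoresis; bidirectional fitting against DMSO baseline.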

[18] = target: Aryl hydrocarbon receptor (Homo sapiens) (UniProt P35869); test: ATG_Ahr_CIS: Attagene CIS-FACTORIAL HepG2 Assay for human Aryl Hydrocarbon Receptor (Ahr) (AID 2282930); conditions: HepG2 AhR cis-factorial reporter transcription; actives raise or lower the signal
Aryl hydrocarbon receptor (Homo sapiens), sequence (P35869 whole entry, looked up): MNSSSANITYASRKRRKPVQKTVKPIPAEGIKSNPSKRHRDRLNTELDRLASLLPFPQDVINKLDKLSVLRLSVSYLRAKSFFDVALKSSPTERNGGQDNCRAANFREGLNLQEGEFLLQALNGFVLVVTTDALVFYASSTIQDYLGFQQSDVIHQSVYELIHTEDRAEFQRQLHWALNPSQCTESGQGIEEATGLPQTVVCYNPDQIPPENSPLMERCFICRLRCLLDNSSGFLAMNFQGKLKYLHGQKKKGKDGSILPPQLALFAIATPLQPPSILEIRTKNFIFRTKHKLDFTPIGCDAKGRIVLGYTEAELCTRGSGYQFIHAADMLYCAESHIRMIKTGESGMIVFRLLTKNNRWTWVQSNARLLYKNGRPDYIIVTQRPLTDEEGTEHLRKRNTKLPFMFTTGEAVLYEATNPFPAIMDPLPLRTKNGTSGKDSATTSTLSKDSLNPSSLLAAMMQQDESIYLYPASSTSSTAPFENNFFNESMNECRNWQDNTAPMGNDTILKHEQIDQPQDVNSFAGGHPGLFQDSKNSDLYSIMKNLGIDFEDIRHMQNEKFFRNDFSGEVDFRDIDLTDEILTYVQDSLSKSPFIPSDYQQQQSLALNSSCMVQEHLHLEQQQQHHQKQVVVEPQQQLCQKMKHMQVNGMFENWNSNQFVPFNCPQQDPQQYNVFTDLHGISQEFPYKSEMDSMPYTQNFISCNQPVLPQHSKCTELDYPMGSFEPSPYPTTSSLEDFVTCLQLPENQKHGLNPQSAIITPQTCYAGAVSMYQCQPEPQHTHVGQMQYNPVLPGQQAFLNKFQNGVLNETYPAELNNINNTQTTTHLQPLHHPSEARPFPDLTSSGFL
In short: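 HepG2 cells transiently transfected with cis-element-driven multiplexed reporter units; endogenous AhR activity read as reporter mRNA 24 h after dosing, via RT-PCR, 6-FAM labelling, HpaI digestion and capillary electrophoresis. Bidirectional fit relative to DMSO.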

[19] = ATG_GATA_CIS: Attagene CIS-FACTORIAL HepG2 Assay for human GATA Binding Protein (AID 2282944); conditions: HepG2 GATA cis-element reporter, Attagene multiplex mRNA; actives raise or lower the signal
In short: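 Reporter transcripts from a GATA cis-regulated unit, among multiplexed reporters in transfected HepG2 cells, were measured by RT-PCR with capillary electrophoresis after 24 h dosing. Induction or loss scored relative to DMSO.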

Measured: AC50

Cc1cc(O)c(Cl)c(C)c1Cl
active: [2] 23.9 µM | [13] 28.3 µM
not listed: [18] | [19]
inactive: all other assays above

c1cc(N(CC2CO2)CC2CO2)ccc1OCC1CO1 (stereo unspecified)
active: [2] 91.5 µM | [3] 6.98 µM | [5] 25.8 µM | [7] 83.1 µM | [11] 38.7 µM | [17] 140 µM
not listed: [8] | [15]
inactive: all other assays above

C=C1C2CCC(C2)C1(C)C (stereo unspecified)
inactive: all assays above

COc1ccc2nc(N)sc2c1
active: [18] 3.17 µM
not listed: [1]
inactive: all other assays above

CCOC(=O)N1CCC(=C2c3ccc(Cl)cc3CCc3cccnc32)CC1
active: [2] 7.56 µM | [3] 9.1 µM | [11] 6.7 µM
not listed: [8]
inactive: all other assays above

CCOC(F)(F)C(F)(F)C(F)(F)C(F)(F)F
not listed: [2]
inactive: all other assays above

O=[N+]([O-])c1ccc(CO)cc1
inactive: all assays above

Cc1ccc(OC(=O)CC(C)C)cc1
not listed: [1] | [15]
inactive: all other assays above

C=C(C)C(=O)OCC(C)C
not listed: [5]
inactive: all other assays above
